Rows were chosen to be rich in hits. Some 31% of all compounds tested hit in one or more screens of this group.
CYP2C19 act: cytochrome P450 2C19 (human) activation; P33261; recombinant CYP2C19, luciferin-H EGE luminescence; hits give high values; 0 = fully inhibited enzyme, 1 = untreated enzyme; activation factor at 5 µM; 96,000 tested, under 10 active;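 active = activation factor of at least 2 at 5 µM in the primary screen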;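 also: 0 = wells with 2.5 mM tranylcypromine and 1 = vehicle-only wells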
CYP2C19 inhib: blocks human cytochrome P450 2C19; CYP2C19 Supersomes, luciferin-H EGE luminescence, 30 min; inhibition, % at 5 µM; actives 21% (n = 96,000);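 active = CYP2C19 inhibition above a set limit at 5 µM in the primary screen, cut at about 50% in these data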;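 also: plate controls were negative control wells for no effect and 2.5 mM tranylcypromine positive control for full effect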
PLAP act: human PLAP activation | P05187 | purified PLAP enzyme, luminescent substrate read-out; hits give high values | activation fold at 20 µM | actives 1.2% (n = 96,000) | AID 696; in the data active = activation fold above about 2
Target sequence (P05187 whole entry, looked up): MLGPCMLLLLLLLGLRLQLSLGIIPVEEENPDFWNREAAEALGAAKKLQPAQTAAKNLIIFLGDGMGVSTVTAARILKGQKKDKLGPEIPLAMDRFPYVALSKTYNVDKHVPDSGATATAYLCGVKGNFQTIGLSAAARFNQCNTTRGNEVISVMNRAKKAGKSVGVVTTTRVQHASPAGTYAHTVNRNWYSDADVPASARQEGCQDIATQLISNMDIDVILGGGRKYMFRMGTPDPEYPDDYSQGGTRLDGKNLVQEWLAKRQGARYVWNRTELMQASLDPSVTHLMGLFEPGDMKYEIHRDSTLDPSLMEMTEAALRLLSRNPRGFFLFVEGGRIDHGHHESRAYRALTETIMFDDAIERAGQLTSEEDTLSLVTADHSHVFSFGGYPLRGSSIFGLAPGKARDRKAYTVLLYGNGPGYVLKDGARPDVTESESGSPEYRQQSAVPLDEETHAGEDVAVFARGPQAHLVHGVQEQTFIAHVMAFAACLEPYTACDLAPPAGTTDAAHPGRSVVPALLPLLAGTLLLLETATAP
CYP2C9 act: activators of human CYP2C9; AID 1024; P11712; activation factor at 5 µM; actives 1.4% (n = 96,000); recombinant CYP2C9, luciferin-H conversion, luminescence; hits give high values; factor 1 = untreated enzyme, 0 = blocked;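 active = activation factor of 2 or more for CYP2C9 at a 5 µM dose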;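 also: 0 = sulfaphenazole-blocked wells and 1 = vehicle-only wells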
CYP2C9 inhib: inhibitors of human CYP2C9. actives 20% (n = 96,000). inhibition, % at 5 µM. CYP2C9 Supersomes, luciferin-H conversion, luminescence. AID 777. P11712;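 active = blocking of liver enzyme CYP2C9 beyond about 50% at 5 µM, limit read from the data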
Numbers without * were called inactive.

SMILES	CYP2C19 act	CYP2C19 inhib	PLAP act	CYP2C9 act	CYP2C9 inhib
CC(C)CNC(=O)C1CC(=O)OC12CCCCC2 (stereo not given)	1	-2	1	1	3
Cc1cccc(OCc2nc(C#N)c(NCc3ccc4c(c3)OCO4)o2)c1	0	99*	1.1	0	97*
O=C1NNC(=O)C2C3C=CC(C4CC34)C12 (stereo not given)	1	4	0.8	1	2
COCCCNCCOc1cc(C(C)C)ccc1C	0.9	10	1.2	1	0
CCc1cc2c(=O)c(-n3cnc4ccccc43)coc2cc1O	0.7	34	1	1.1	-15
CC1(C)Cc2c(c(N3CCOCC3)nc3sc4c(NN)ncnc4c23)CS1	1.2	-18	1	0.9	10
CCCCC(c1nnnn1CC1CCCO1)N1CCN(c2nc3ccccc3s2)CC1 (stereo not given)	0.3	70*	1.6	0.2	76*
S=C(NC1CCCCC1)c1ccc2c(c1)OCO2	0.2	83*	0.9	1	-2
CCOC(=O)c1cnc2ccc(OCC)cc2c1N1CCN(c2ccccc2)CC1	0.8	21	1.2	0.3	69*
COc1ccc(/C=N/n2c(C)cc(C)c(C(N)=O)c2=O)cc1	1	-1	0.8	1	0
CC(C)(C)c1ccc(C(=O)NCc2cccnc2)cc1	0.4	59*	1.1	0.3	69*
O=C(NC1CCC(NC(=O)C2CCCO2)CC1)C1CCCO1 (stereo not given)	1.1	-10	1.1	1.1	-9
Cc1ccc(Oc2nnc(-c3ccccc3)c3ccccc23)cc1	0.9	8	0.9	0.4	58*
Cc1ccc2nc3sc(-c4nnc(-c5ccccc5[N+](=O)[O-])o4)c(N)c3cc2c1	0.9	14	1.1	1	1
Fc1cccc(Cl)c1Cn1nnc(-c2ccc3c(c2)OCO3)n1	0.5	47	0.9	0.7	32
Cc1[nH]c2ccccc2c1C1(O)C(=O)N(Cc2ccc3c(c2)OCO3)c2ccccc21 (stereo not given)	0.2	83*	1.3	0.3	73*
COc1ccc(S(=O)(=O)Nc2nnc(CC(C)C)s2)cc1	1	-2	1.4	0.4	63*
COc1cccc2c(=O)c(SC(F)(F)C(F)C(F)(F)F)c(C)[nH]c12 (stereo not given)	0.6	44	1	0.7	34
CN(C)c1ccc(S(=O)(=O)c2ccc(Cl)cc2)cc1	0.8	20	0.9	1.1	-5
Cn1nc(C(F)(F)F)c(C#N)c1N1CCN(c2ccccc2)CC1	0.3	69*	0.8	0.3	72*
COC(=O)c1ccc(Cc2ccc(C(=O)OC)o2)o1	0.8	20	1.1	0.9	6
COc1ccc(-c2[nH]c(-c3cccc(OC)c3)nc2SCC(=O)NCc2ccco2)cc1	0.1	94*	1.6	0.2	84*
CC1(C)CC(=O)C2=C(C1)N(c1ccc(F)cc1)C(=O)NC2(C(F)(F)F)C(F)(F)F	1	0	1.1	1	1
Cc1ccc2c(c1)-c1cc(C)nn1C(c1sccc1C)N2 (stereo not given)	0.2	79*	1.5	0.4	56*
COc1ccccc1CN(Cc1nc2ccccc2c(=O)[nH]1)C(=O)Nc1cccc(C)c1	0.3	67*	1.6	0.4	57*
SMILES	CYP2C19 act	CYP2C19 inhib	PLAP act	CYP2C9 act	CYP2C9 inhib
COc1ccc(NC(=O)CSc2nnc(-c3ccccn3)n2-c2ccccc2)cc1OC	1.1	-8	1.2	1.1	-14
CCOc1ccc(C/C(N)=N/n2cnnc2)cc1	1.1	-7	0.8	1.1	-7
CCOc1cc(/C=N/NC(=O)CNc2ccc(C)cc2)ccc1OC(=O)c1ccccc1	0.9	7	1.5	0.8	21
Cc1[nH]c2ccccc2c1C(=O)CN1CCCCC1C (stereo not given)	1	-1	1	1	-2
O=C(/C=C/N1CCOCC1)c1cc2ccccc2o1	0.9	9	1	0.2	77*
COC(=O)Nc1cccn(Cc2c(Cl)cccc2Cl)c1=O	0.1	87*	1.1	2.5*	-145
Cc1ccc(CS/C(Nc2ccccc2C)=C(\C#N)C(=O)NCc2ccco2)c(C)c1	0.5	51*	1.3	0.6	42
O=C1CN(C(=O)CC2c3ccccc3-c3ccccc32)CC(=O)N1	0.8	23	0.9	0.9	10
C=CCCCCCCCCC(=O)NN	0	100*	1	0.1	89*
Cn1c(CSc2nc3ccc(Br)cc3[nH]2)nc2ccccc21	0.2	82*	1.2	0.8	23
O=C1CC(c2cccs2)c2cc3c(cc2N1)OCCO3 (stereo not given)	0.3	68*	1	0.3	71*
CCCN1CCN(C(=O)Cn2c(=O)oc3cc(S(=O)(=O)NCc4ccccc4)ccc32)CC1	1.1	-9	1.2	0.7	27
NC(=O)C(c1ccc(Cl)cc1)c1ccc(Sc2ccc(Cl)cc2)nn1 (stereo not given)	0.4	63*	1	0.6	44
COc1cc(/C=N/NC(=O)C(C)n2nnc3ccccc32)ccc1O (stereo not given)	0.6	36	1.6	0.6	36
O=c1c2[nH]c3ccc(Br)cc3c2ncn1CCCn1ccnc1	0.2	82*	1.1	0.1	89*
Cc1c(NC(=O)C(C)Sc2nc3ccccc3c(=O)n2CCO)c(=O)n(-c2ccccc2)n1C (stereo not given)	0.9	15	1.9	0.4	58*
CCCn1c(=O)c2c(C(=O)OCC)cc(-c3ccco3)nc2n(CCC)c1=O	0.7	30	1.7	0.4	61*
CCN(Cc1ccccc1)C(=O)Cn1c(=O)n(CC(=O)NCc2ccco2)c(=O)c2sccc21	0.9	15	1	0.2	82*
CON(C)c1nc(OCCNC(=O)OCc2ccc(Cl)cc2Cl)nc(N(C)C)n1	0.6	36	1.2	0.4	63*
Cc1cc(N(C(=O)c2ccco2)C(C(=O)NC2CCCCC2)c2ccccc2)ccc1-n1cnnn1 (stereo not given)	0.4	56*	1.6	0.1	92*
COc1ccc(S(=O)(=O)N2CCN(c3ccc(C)cc3C)CC2)cc1OC	0.5	46	1.4	0.5	52*
O=C(CSCc1cccc(CSCC(=O)Nc2ccc3ccccc3c2)n1)Nc1ccc2ccccc2c1	0.2	81*	1.2	0	99*
COc1cc(OC)c(C2CC(=O)N3CN(C)CSC3=C2C#N)cc1OC (stereo not given)	1	-2	1.5	0.6	38
O=C(Nc1ccccc1-c1nc2ccccc2s1)c1cccnc1Cl	1	1	0.9	0.9	12
C[C@H](NS(=O)(=O)c1ccccc1F)C(=O)OCC(=O)N1CCc2ccccc21	1	4	0.9	1.8	-76
COCCCNC(=O)Cn1cc2c(n1)CCC(C)C2 (stereo not given)	1	-3	1.1	1.2	-23
COC(=O)c1coc(-c2ccc(C)cc2)c1C(=O)OC	0.2	79*	1.6	0.4	59*
